Rows were chosen to be rich in hits. Some 2.5% of all compounds tested hit in one or more screens of this group.
Cruzain Triton: cruzain (T. cruzi) inhibition with detergent; P25779; purified cruzain, Z-FR-AMC fluorescence, 0.01% Triton; Potency, µM, without a hit: max response, negative = inhibition, usual class: inhibitors; 200,000 compounds, 0.43% hits; AID 1478;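 also: plate controls were neutral wells for no effect and buffer without enzyme for full effect; nearly all actives have a fitted effect of over 40% in size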
Target sequence (P25779 123-467 limits assumed): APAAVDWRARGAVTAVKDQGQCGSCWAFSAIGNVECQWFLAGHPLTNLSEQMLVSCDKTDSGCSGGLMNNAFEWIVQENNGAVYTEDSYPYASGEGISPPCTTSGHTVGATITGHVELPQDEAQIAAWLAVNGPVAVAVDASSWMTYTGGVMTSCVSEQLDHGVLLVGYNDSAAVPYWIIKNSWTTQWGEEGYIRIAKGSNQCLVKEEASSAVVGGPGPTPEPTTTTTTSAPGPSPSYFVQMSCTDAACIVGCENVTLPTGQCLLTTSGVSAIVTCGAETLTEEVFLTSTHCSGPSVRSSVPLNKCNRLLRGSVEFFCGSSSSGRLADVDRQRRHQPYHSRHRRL
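Cruzain (1.5 nM) preincubated 15 min at RT with compound in 100 mM sodium acetate pH 5.5, 5 mM DTT, 0.01% Triton X-100. Reaction started with 2 uM Z-FR-AMC; AMC fluorescence (ex 360/em 450 nm) change over 60 s gave rate.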
Cruzain inh noDet: inhibitors of Trypanosoma cruzi cruzain without detergent; P25779; purified cruzain, Z-FR-AMC fluorescence, no detergent; Potency, µM, without a hit: max response, negative = inhibition, most hits filed as inhibitors; 200,000 compounds, 2.3% hits;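 also: plate controls were enzyme without inhibitor for no effect and buffer without enzyme for full effect; nearly all actives have a fitted effect of over 40% in size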
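Detergent-free condition (0.00005% Triton X-100) in acetate buffer pH 5.5 with DTT. 1.5 nM enzyme and compound were pre-mixed 15 min, then 2 uM Z-FR-AMC substrate added; reaction progress from fluorescence change between first and third reads (60 s).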
* marks the source's active call; other numbers are inactive results; ? = inconclusive. Calls follow the shape of the dose curve; as a rule, active = well fitted curve in the direction sought with a large enough effect; inconclusive = small, poorly fitted or top-dose-only effect, or another doubt; inactive = no such curve, though single readings can be large; an effect the other way counts as inactive or inconclusive. Potency is read from the fitted curve at half-maximal effect.

SMILES	Cruzain Triton	Cruzain inh noDet
CC1CCN(C(=O)CSc2c3c(nc4ccc(Cl)cc24)CCCC3)CC1	-18%	-18%
CCN1CCN(c2ncc3c(n2)CCN(Cc2cc(Br)cs2)C3)CC1	-5%	-2%
Cc1ccn2c(=O)cc(COc3ccc(NC(=O)C(C)(C)C)cc3)nc2c1	0%	-1%
CCOC(=O)CCCSc1nc(-c2ccc3c(c2)OCO3)cc(C(F)(F)F)c1C#N	-4%	25µM*
CN(C)Cc1ccccc1-c1cc(NC2CC2)ncn1	3%	-5%
O=C(COC(=O)c1ccc(-c2nnc(-c3ccccc3)o2)cc1)c1ccccc1	-1%	7.9µM*
COc1ccccc1CN1CCCC2(CCN(C(=O)c3cc(C(F)(F)F)cc(C(F)(F)F)c3)CC2)C1	0%	-6%
CN1C(=O)/C(=N/OC(=O)c2ccccc2)c2ccccc21	4.5µM*	6.3µM*
O=C(Nc1nnc(COc2ccc(F)cc2)s1)c1cccs1	-1%	25µM*
Fc1ccc2c(Cl)c(-c3nnc(-c4cccs4)o3)sc2c1	4%	10µM*
O=c1oc2ccccc2c(O)c1/C=N/c1nc(-c2ccc(O)c(O)c2)cs1	2%	4%
O=[N+]([O-])c1cccc(C2Nc3cccc4cccc(c34)N2)c1	-9%	?
COc1ccccc1-n1c(SCc2cc(=O)oc3cc(O)ccc23)nc2ccccc2c1=O	-12%	25µM*
Cc1ccc2c(=O)cc(C(=O)Nc3nc4ccc(Cl)cc4s3)oc2c1C	-2%	2%
Cc1cc(O)c(NC(=S)NC(=O)c2ccc(-c3ccc(Cl)cc3)o2)cc1C	5%	16µM*
O=[N+]([O-])c1ccc(N2CCN(S(=O)(=O)c3ccccc3[N+](=O)[O-])CC2)cc1N1CCc2ccccc2C1	-4%	6.3µM*
COc1cc([N+](=O)[O-])ccc1NC(=O)CC1SC(=Nc2ccc(F)cc2)N(CCC2=CCCCC2)C1=O (centres undefined)	-4%	10µM*
COc1ccc(-c2nc(=S)c3c([nH]2)Oc2ccc(C)cc2C3)cc1O	0%	10µM*
Cc1ccc(NC(=O)C2CCN(S(=O)(=O)c3ccc4[nH]c5c(c4c3)CCCCC5)CC2)cc1	0%	13µM*
CCOC(=O)CSc1nc2cc(OCC)ccc2cc1C#N	-9%	-16%
CCOc1ccc(S(=O)(=O)c2c(C(=O)c3ccc(C)cc3)cnc3cc4c(cc23)OCCO4)cc1	-5%	6.3µM*
CN(C)c1ccc(NC(=S)NC(=O)/C=C/c2ccc(Cl)cc2)cc1	5%	5µM*
COc1cccc(NC(=O)CN(CCc2ccccc2)S(=O)(=O)c2ccc(Cl)cc2)c1	-3%	-6%
COc1ccc(N2CCN(S(=O)(=O)CCNC(=O)c3ccc(OC(C)C)cc3)CC2)cc1	0%	-6%
CC(=O)c1c(C)[nH]c(C(=O)Nc2nc(-c3ccc(-c4ccccc4)cc3)cs2)c1C	-3%	10µM*
SMILES	Cruzain Triton	Cruzain inh noDet
Cc1ccc2c(c1)CCCN2C(=O)c1ccc2c(c1)OCO2	-3%	6%
CCOc1cccc(-c2nnc3sc(-c4ccc(C)cc4)nn23)c1	-3%	?
O=C1CSC(c2cn(-c3ccccc3)nc2-c2ccc3c(c2)OCCO3)N1CCN1CCOCC1 (centres undefined)	-1%	?
CCOc1ccc(-c2cc3nc(C4CCN(C(=O)OC(C)(C)C)CC4)c(C(=O)Nc4cccc(Cl)c4C)cn3n2)cc1	-5%	7.9µM*
Nc1nc(SCc2ccc(Cl)cc2Cl)nc2nc3c(cc12)CCCC3	14µM*	13µM*
COc1ccc(S(=O)(=O)n2nc(OC(=O)c3ccc(C)cc3)cc2N)cc1	-11%	-26%
Cc1ccc(C)c(N2CCN(C(=O)c3c4c(nc5ccccc35)C(=O)N(C3CCCCC3)C4)CC2)c1	-1%	-16%
Cc1cc(C)cc(N(CC(=O)Nc2c(C)cc(C)cc2C)S(=O)(=O)c2c(C)nn(C)c2C)c1	-4%	?
CC(=O)N1CCCc2cc(S(=O)(=O)N(C)CC(=O)Nc3ccc(C)cc3C)ccc21	0%	7%
O=C(N/N=C/c1ccc(-c2cccc(C(F)(F)F)c2)o1)c1ccccc1Br	-9%	18%
Cc1cccc(S(=O)(=O)N2CN(Cc3ccco3)c3nc4ccccc4nc32)c1	-8%	25µM*
O=C1OC(c2ccccc2)=N/C1=C\C=C\c1ccccc1[N+](=O)[O-]	13µM*	16µM*
COc1ccc(OC)c(C(=O)c2c(N)c(-c3nc(-c4ccc(C)c(C)c4)cs3)c3ccccn23)c1	-2%	-6%
CCOc1ccc(CN2CCN(S(=O)(=O)c3ccc(Cl)cc3)CC2)cc1	-4%	-1%
CC(Sc1nnc(Nc2ccccc2)s1)C(=O)NC1CCCc2ccccc21 (centres undefined)	-10%	-12%
C[C@@H](CSC(=N)N)C(N)=O	2%	2%
Cc1cc(C)c2c(CC(=O)Nc3nnc(C(C)C)s3)coc2c1	-4%	?
Cc1ccc(-c2csc(-c3c(N)c(C(=O)c4ccc5c(c4)OCO5)n4ccccc34)n2)cc1	-2%	?
C[C@@]1(C(NC(=O)c2ccc(-c3ccccc3)cc2)c2ccc(Cl)cc2)C[C@H]1C1CCCCC1 (some centres undefined)	2%	?
COc1cc(/C=C(/C#N)c2ccc(C)cc2)ccc1Oc1ccc([N+](=O)[O-])cn1	5%	25µM*
O=C(O)C[C@H](Cc1ccccc1)C(=O)O	3%	0%
COc1ccc(NC(=O)COC(C)=O)cc1Cl	0%	0%
Cc1nc2cc(NC(=O)N3CCN(c4ccccn4)CC3)ccc2o1	8%	3%
CC1CCN(S(=O)(=O)c2ccc3c(c2)c(=O)c(C(=O)NCCc2ccccc2)cn3C)CC1	-1%	-10%
COc1ccc(-c2noc(CSc3nc4sc(C)c(C)c4c(=O)n3-c3ccccc3)n2)cc1OC	0%	-18%
SMILES	Cruzain Triton	Cruzain inh noDet
CCOC(=O)c1ccc(NC(=O)CSc2nc(-c3ccc(OC)cc3)cc(C(F)(F)F)c2C#N)cc1	0%	-3%
COc1cccc(-n2cc(C(=O)NCCc3cccc(C)c3)c3ccccc3c2=O)c1	-4%	14%
Nc1nc(SCC(=O)NCc2ccccc2Cl)[nH]c(=O)c1NC(=O)c1ccccc1F	3%	?
COc1cccc(Nc2nc(-c3sc(N)nc3C)cs2)c1	?	13µM*
Cc1ccc(/C=C2/SC(=S)N(CC(=O)Nc3ncc(Cc4ccc(C)cc4)s3)C2=O)cc1	-4%	4µM*
CCC1=C(c2ccc(C)cc2)S(=O)(=O)N=C1N1CCC(C(=O)NCCc2ccc(Cl)cc2)CC1	-5%	?
NCCCCCc1cnc[nH]1	-1%	-4%
CCOC(=O)c1c(NC(C)=O)sc2c(O)cccc12	-4%	3%
COc1cc2ccccc2cc1C(=O)Nc1ccc2oc(-c3ccc(Cl)cc3)nc2c1	0%	-1%
COc1ccc(NC(=O)/C(C#N)=C\c2cc(C)n(-c3ccc(Oc4ccc([N+](=O)[O-])cn4)cc3)c2C)cc1	1%	7.9µM*
CCCc1nn2c(C)c(-c3ccccc3)nc2s1	8%	13%
Cc1cc(C)cc(-c2cc3c(c(-c4c(O)c(-c5cc(C)cc(C)c5)cc5c4CCCC5)c2O)CCCC3)c1	1%	16µM*
CCNc1oc(-c2ccc(OC)cc2)nc1S(=O)(=O)c1ccc(Br)cc1	-3%	-1%
CCOc1ccc(-c2nonc2NC(=O)c2oc3ccc(Br)cc3c2C)cc1	-1%	?
Cc1ccc(CNC(=O)NC2COc3ccccc3C2)cc1 (centres undefined)	2%	-20%

High-throughput results (PubChem BioAssay)
